The values that follow come from PubChem BioAssay AID1209 (Sanford-Burnham Center for Chemical Genomics, 2008).

The whole screen tested about 190,000 compounds, of which about 810 (0.43%) were called active. Shown is part of a subset that was picked to be rich in actives. A number with no mark means an inactive call. Rule as the data show it: active = inhibition above about 50%; inactive = the rest.

Chain of Mannose-6-phosphate isomerase (Homo sapiens) (P34949 whole entry, looked up): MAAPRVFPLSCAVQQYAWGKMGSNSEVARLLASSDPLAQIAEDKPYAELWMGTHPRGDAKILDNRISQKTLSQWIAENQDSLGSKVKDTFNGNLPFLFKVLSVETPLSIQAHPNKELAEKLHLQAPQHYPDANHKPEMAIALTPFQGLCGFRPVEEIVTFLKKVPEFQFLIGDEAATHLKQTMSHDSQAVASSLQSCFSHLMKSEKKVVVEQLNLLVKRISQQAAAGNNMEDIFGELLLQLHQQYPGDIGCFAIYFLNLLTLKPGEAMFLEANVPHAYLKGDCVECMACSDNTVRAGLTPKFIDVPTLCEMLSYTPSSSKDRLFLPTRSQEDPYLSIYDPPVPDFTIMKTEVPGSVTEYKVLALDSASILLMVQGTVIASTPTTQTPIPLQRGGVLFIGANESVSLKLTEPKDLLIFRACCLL

This assay concerns the target Mannose-6-phosphate isomerase (Homo sapiens) (UniProt P34949). In words: MPI enzyme activity inhibition – biochemical, fluorescence intensity, coupled assay, primary screen (AID 1209).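 Also: plate controls were DMSO vehicle for no effect and wells lacking substrate for full effect.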 The following applies: purified PMI enzyme, at 20 µM, stronger effect = higher value.
In the case of `Cc1cc(NC(=O)C(C)C)ncc1NC(=O)c1ccccn1`, the inhibition is 0.2%.

As to `CCOc1cccc(N2C(=O)CC(N(CCc3ccc(OC)c(OC)c3)C(=O)CC)C2=O)c1` (stereo not given), the inhibition is 57% (active).

For the compound `CCCCCCCCc1nnc(NC(=O)c2ccco2)s1`, the inhibition is 2.7%.

For `COc1ccc(-n2cnc3cc([N+](=O)[O-])ccc32)cc1`, the inhibition was 5.5%.

For the compound `Cc1ccc2[nH]c(=O)c(CN(CC3CCCO3)C(=S)NCc3ccco3)cc2c1` (stereo not given), the inhibition is 17.8%.

Turning to `COc1ccc(C=Nc2ccc3[nH]ncc3c2)c(O)c1`, the inhibition was 47.9%.

On to `CCN(CC1COc2ccccc2O1)C(=S)Nc1ccccc1` (stereo not given), for which the inhibition is 11.9%.

Consider `O=C(O)[C@@H]1CSC2(CCSC2)N1` (stereo not given in full), for which the inhibition was -0.6%.

Take `COc1ccc(-c2cc(=O)c3c(O)c(OC)c(O)cc3o2)cc1`: the inhibition is 0.6%.

Turning to `CC(C)OCCCNC(=S)Nc1ccc2nc3n(c(=O)c2c1)CCCCC3`, the inhibition was -2.7%.

With `COc1cc(OC)c(C2CC(=O)N3CN(c4ccccc4C)CSC3=C2C#N)cc1OC` (stereo not given), the inhibition was 30.5%.

With `O=C(c1ccccc1)C(C(=O)N1CCc2ccccc2C1)n1ccccc1=O` (stereo not given), the inhibition was 8.6%.

Take `O=C(OCn1nnc2ccccc2c1=O)C1COc2ccccc2O1` (stereo not given): the inhibition is 12.1%.

Regarding `COc1cc(NC(=O)CN2C(=O)CN(C)C2=O)c(C)cc1[N+](=O)[O-]`, the inhibition was -9.8%.

Turning to `O=C(O)c1ccc2nc(-c3ccccc3)sc2c1`, the inhibition is -10.7%.

As to `Cc1cccc(CN2CCN(CC(=O)NCc3cccs3)C2=O)c1`, the inhibition was -8.2%.

On to `O=C(CN1CCN(Cc2ccccc2)CC1)c1ccccc1`, for which the inhibition is 2%.

With `O=C1OC(Nc2cc(Br)cc3cccnc23)c2ccccc21` (stereo not given), the inhibition was 14.2%.

`CC(=O)CC(C)=NCCN=C(C)CC(C)=O`: the inhibition was -3.7%.

In the case of `Oc1ccccc1/C=N/N1CCCCC1`, the inhibition is 10.8%.

For `COC(=O)C(C)(C)ONC(=O)Nc1ccc(Br)cc1`, the inhibition was 17.3%.

In the case of `Cc1ccc2nc(SCC(=O)NC(=O)NCc3ccco3)[nH]c2c1`, the inhibition was 6.4%.

Consider `CC(=O)n1cc(C(C[N+](=O)[O-])SCCN)c2ccccc21` (stereo not given), for which the inhibition is 6.6%.

As to `COc1cc2c(cc1OC)CC(=O)N(C)CC2`, the inhibition is 3.4%.

Regarding `Oc1c(CN2CCCCC2)cc(COCc2ccccc2)c2cccnc12`, the inhibition is 46.6%.

Consider `COc1cccc(NC(=O)c2cc(-c3cccnc3)nc3c(Cl)cccc23)c1`, for which the inhibition is 1.6%.

Take `CCOC(=O)c1sc(/N=C/c2c(O)ccc3ccccc23)cc1C`: the inhibition was 58.3% (active).

In the case of `Cc1ccc(NCc2ccccc2O)cc1`, the inhibition is 13.8%.

Consider `COc1cccc(CNc2ccc(N3CCCCC3)cc2)c1OC`, for which the inhibition was 65.1% (active).

On to `O=C(O)CCC(=O)N1CCN(c2ccc(C(=O)c3ccc(F)cc3)cc2)CC1`, for which the inhibition is 2.5%.

For `CCn1c(COc2c(C)cccc2C)nnc1SCC(=O)N1CCN(c2ccccc2)CC1`, the inhibition is 8.2%.

Turning to `Cc1c(N=CC=Nc2c(C)n(C)n(-c3ccccc3)c2=O)c(=O)n(-c2ccccc2)n1C`, the inhibition is -0.3%.

Turning to `CN1C(=O)/C(=C/C=C2\SCCN2C)N(C)C1=S`, the inhibition was 45.3%.

Take `O=C(OCc1nnc(-c2ccccc2)o1)c1cc(F)c(F)cc1Cl`: the inhibition is 2.5%.

Regarding `COc1ccc(-c2nc(CSCC(=O)NC3CCCc4ccccc43)c(C)o2)cc1` (stereo not given), the inhibition is 7%.

With `Cc1cc(C)n(C(=O)c2c([N+](=O)[O-])c(C)nn2C)n1`, the inhibition was 1.5%.

As to `CCOC(=O)CC1C(=O)NCCN1C(=O)c1ccc(F)cc1F` (stereo not given), the inhibition was -8.1%.

On to `Oc1ccc(C(=S)N2CCN(c3cccc(Cl)c3)CC2)cc1`, for which the inhibition was 59.2% (active).

As for `Cc1nc2c(C(=O)NCc3ccccc3)c[nH]n2c(=O)c1Cl`, the inhibition was 12.3%.

For the compound `COc1ccc(-c2oc3c(CC=C(C)C)c(O[C@@H]4O[C@H](CO)[C@@H](O)[C@H](O)[C@H]4O)cc(O)c3c(=O)c2O[C@@H]2O[C@@H](C)[C@H](O)[C@@H](O)[C@H]2O)cc1`, the inhibition was 5.6%.

Take `COc1cc(/C=C2\CC/C(=C\c3cc(OC)c(O)c(OC)c3)C2=O)cc(OC)c1O`: the inhibition is 59.3% (active).

Take `O=C(Nc1ccc(N=Nc2ccccc2)cc1)c1cccc(Cl)c1`: the inhibition was 7.7%.

In the case of `Fc1ccc(C2CCCN2Cc2nc(Cc3ccccc3)no2)cc1` (stereo not given), the inhibition was -7%.

As for `CCS(=O)(=O)c1ccc2oc(Nc3ccc(C(C)C)cc3)nc2c1`, the inhibition is 63.4% (active).

Turning to `CCN(CC)CCN(C(=O)c1cccc([N+](=O)[O-])c1)c1nc2ccc(OC)cc2s1`, the inhibition was 56.7% (active).

For `CCOC(=O)c1c(N)sc(C(=O)N(C)C)c1C`, the inhibition is -5%.

With `COc1ccc(Br)cc1C1CC(=O)N2CN(C)CSC2=C1C#N` (stereo not given), the inhibition is 27.6%.

As to `Cc1nc2ccc(NC(=O)c3ccc(S(=O)(=O)N4CCOCC4)cc3)cc2s1`, the inhibition is 1.9%.

As for `CC[n+]1ccc(/C=C/c2ccc(N(C)C)cc2)c2ccccc21`, the inhibition is 1%.

For `CN(C)c1ccc(C(=O)OCc2ccccc2)cc1`, the inhibition is 16%.

`O=[N+]([O-])c1ccc(O)c2ncccc12`: the inhibition is -7.5%.

For the compound `CN(Cc1ccccc1)C(=S)Nc1cccnc1`, the inhibition is 0.8%.

In the case of `CCC(C)(C)c1ccc(OCCN2C(=O)NC(C)(C)C2=O)cc1`, the inhibition was 7.4%.

With `CCCCOc1ccc(/C=C/C(=O)NC2=Nc3ccccc3NC(C)=C2C(=O)OCC)cc1OC`, the inhibition is 65.6% (active).

As to `CC(=O)c1cc2c(=O)c3cc(C)ccc3oc2nc1C`, the inhibition was 3.2%.

Take `Oc1ccccc1C(=S)N1CCN(c2cccc(Cl)c2)CC1`: the inhibition is 22.1%.

With `CC1(C)CC2(CC(c3ccccc3)Oc3cc(O)ccc32)NC(=O)N1` (stereo not given), the inhibition is 2.6%.

For `CC(C)[C@H](NC(=O)c1ccccc1)C(=O)OCC(=O)N1CCN(C(=O)c2ccco2)CC1`, the inhibition was -11.4%.

On to `CCc1ccc(NC(=O)c2cc(C)on2)cc1`, for which the inhibition is 6.1%.

With `CCOc1c(Cl)cc(CNc2ccc(S(N)(=O)=O)cc2)cc1OC`, the inhibition was -1.5%.

Take `Cc1cc([N+](=O)[O-])nn1CCCC(=O)Nc1sc2c(c1C(N)=O)CCCC2`: the inhibition was 53% (active).

Regarding `O=C(/C=C/c1ccccc1)Nc1cccc(S(=O)(=O)Nc2ccccc2F)c1`, the inhibition is 66.1% (active).

As for `Cc1cccc(NC(=O)C2CCN(S(=O)(=O)c3c(C)nn(C)c3C)CC2)n1`, the inhibition is 8.4%.

For `CC(C)(C)c1ccc(C(=O)CSc2nc3ccccc3c(=O)[nH]2)cc1`, the inhibition was -6.3%.

As to `CCN(CC)S(=O)(=O)c1ccc(C(=O)NCc2n[nH]c(=S)n2Cc2ccccc2)cc1`, the inhibition was 10.2%.

On to `CCOc1ccccc1NC(=O)CCS(=O)(=O)c1cccc2nonc12`, for which the inhibition is 0.7%.

For the compound `COCc1[nH]nc2c1C(c1ccc(OC)c(OC)c1)C(C#N)=C(N)O2` (stereo not given), the inhibition was 2%.

As to `Cc1cccc(N2C(=O)CC(SC(=Nc3ccccc3)Nc3ccccc3)C2=O)c1` (stereo not given), the inhibition is 15.7%.

For `CC1(C)N=C(SCC(=O)Nc2ccc(Cl)cc2Cl)C(c2ccccc2)=N1`, the inhibition is 8.5%.

For the compound `Cc1ccc(C2=NC(=O)/C(=C/c3cc(O)c(O)c(Br)c3)S2)cc1`, the inhibition is 81.3% (active).

As for `COCCN=c1scc(-c2ccccc2)n1/N=C/c1c[nH]c2ccccc12`, the inhibition is 25.3%.

Turning to `FC(F)(F)c1ccc2c(c1)n(Cc1ccccc1)c1[n+]2CCCCC1`, the inhibition is 63.9% (active).

As for `CC1(C)CC(=O)c2sc(NC(=O)c3ccc4ncsc4c3)nc2C1`, the inhibition was -7.8%.

Turning to `CCOC(=O)/C(C)=C1\NC(C)(C)Cc2ccccc21`, the inhibition is 94.7% (active).

Take `CC(SCC(=O)Nc1ccc(S(=O)(=O)N2CCCCC2)cc1)C(=O)O` (stereo not given): the inhibition is 3.5%.

Regarding `O=S(=O)(/C=C/c1ccccc1)N1CCN(Cc2ccccc2)CC1`, the inhibition is -1.6%.

`Cc1c(Cl)c(C(=O)NC2CCCC2)nn1C`: the inhibition is -11.9%.

In the case of `COCCN(CCOC)c1nc(N)c2c(N)nc3c(c2c1C#N)CC(=O)N3Cc1ccc(Cl)cc1`, the inhibition was 20.6%.

As for `O=C(/C=C/Sc1ncn[nH]1)c1ccc(Cl)cc1`, the inhibition was 50.3% (active).

On to `Cc1ccc(NCCC(=O)c2cccc([N+](=O)[O-])c2)c(C)c1`, for which the inhibition was 55.7% (active).

With `COC(=O)CCSc1cc(NCCOC(C)=O)c([N+](=O)[O-])c2nonc12`, the inhibition is 4.9%.

For the compound `CC(C)CCOc1ccc(C(=O)O)cc1`, the inhibition is 7.9%.

With `CCOC(=O)c1cnc(SCC(=O)NCc2cccs2)nc1N`, the inhibition is -5.5%.

As to `C/C(=C\C(=O)c1ccccc1)NNc1nc2ccccc2s1`, the inhibition is -3.4%.

On to `NC(N)=Nc1nc(C2COc3ccccc3O2)cs1` (stereo not given), for which the inhibition was -4%.

Turning to `Cc1cc(N2CCOCC2)nc2ccc(NC(=O)C3CCC(C)CC3)cc12` (stereo not given), the inhibition is -6%.

For `COc1cccc(CNc2ccc(S(N)(=O)=O)cc2)c1OC`, the inhibition is 6.1%.

In the case of `CCOC(=O)c1sc(NC(=O)/C=C/c2ccccc2)nc1C`, the inhibition is -6.9%.

On to `Cc1sc(NC(=O)COc2ccccc2)c(C#N)c1C`, for which the inhibition is 58.3% (active).

For the compound `CCOC(=O)CC1C(=O)NCCN1C(=O)c1c(F)cccc1F` (stereo not given), the inhibition was 50.5% (active).

For the compound `Cc1cc(C)n2nc(SCC(=O)c3cc(C)n(CC4CCCO4)c3C)nc2n1` (stereo not given), the inhibition is -13.5%.

With `COc1ccc2nc(C(C)O)[nH]c2c1` (stereo not given), the inhibition was 5.1%.

Take `O=C(COC(=O)/C=C/c1ccc([N+](=O)[O-])cc1)NC(c1ccccc1)c1ccccc1`: the inhibition was 13%.

Regarding `CC(=O)/C(CN1CCCCC1)=N\O`, the inhibition is -6.1%.

As to `N#CCc1c(C#N)c(N)nc(N2CCN(c3ccc(F)cc3)CC2)c1C#N`, the inhibition was 2.2%.
